The record followed here is the supplement of paper PMC9135407.

Each structure is given as a SMILES string. Values joined by “and” are separate entries in the source; they are usually repeats but may differ in a detail not shown here. Equal values may be shown once. Where a name gives a salt, the structure may show the parent alone. Out of some 5,800 compounds screened, about 620 (11%) showed activity. This excerpt belongs to a sample that is enriched for actives. Values without a mark were called inactive.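 The calls were made as follows: active = score above a cut-off or among the top three wells of a plate; in these data no inactive exceeds 0.85.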

This test relates to primary human hepatic stellate cells (donor 1). Briefly: scaled lipid accumulation score (0 = DMSO-like, 1 = nortriptyline-like); higher = stronger HSC inactivation (lipid re-accumulation), active = hit call of the paper. To be noted: 48 h.
Where [1] appears, read: library stock concentration: 1 mM.
Where [2] appears, read: library stock concentration: 10 mM.
Where [3] appears, read: library stock concentration: 3.33 mM.
[4] abbreviates: library stock concentration: 80 uM.
Where [5] appears, read: library stock concentration: 400 uM.
Where [6] appears, read: library stock concentration: 2 mM.

With `CC[C@]1(O)C[C@H]2CN(CCc3c([nH]c4ccccc34)[C@@](C(=O)OC)(c3cc4c(cc3OC)N(C)[C@H]3[C@@](O)(C(N)=O)[C@H](O)[C@]5(CC)C=CCN6CC[C@]43[C@@H]65)C2)C1.O=S(=O)(O)O`, the “scaled lipid accumulation score” value (library stock concentration: 9.7 mM) is 1.52 (active).

As to `CCCCC[C@H](O)/C=C/[C@@H]1[C@H]2C/C(=C/CCCC(=O)O)C[C@H]2C[C@H]1O` [Carbacyclin], the “scaled lipid accumulation score” value under setting [1] is no more than -0.021. As for `N=C(N)c1ccc(N2CCN(C3CCN(CC(=O)O)CC3)CC2)cc1`, the “scaled lipid accumulation score” value under setting [2] was no more than -0.006. With `CCCCCCCCCCCCC/C=C/[C@@H](O)[C@H](CO)NC(=O)CCCCC` [C-6 Ceramide], the “scaled lipid accumulation score” value under setting [1] is no more than 0. In the case of `CCCCC/C=C\C/C=C\C/C=C\C/C=C\CCCCN1C(=O)C=CC1=O` [N-Arachidonyl Maleimide], the “scaled lipid accumulation score” value under setting [1] is no more than 0.

For the compound `CCCCC[C@H](O)CC(=O)CCc1ccc(O)c(OC)c1` [6-Gingerol], where the note is “library stock concentration: 17 mM”, the “scaled lipid accumulation score” value was no more than -0.014. Take `Cc1c(-c2cnccn2)ssc1=S` [Oltipraz]: the “scaled lipid accumulation score” value (library stock concentration: 8.8 mM) was 0.01. Regarding `N[C@H](CO)C(=O)O` [D-Serine], the “scaled lipid accumulation score” value under setting [2] was no more than 0. With `Cl[H].CN1CC\C(=C(/c2c(cccc2)C=C3)\c(cccc4)c34)\CC1` [Cyproheptadine hydrochloride], the “scaled lipid accumulation score” value under setting [2] is 1.04 (active). As for `CN1CCC(=C2c3ccccc3C=Cc3ccccc32)CC1` [Cyproheptadine hydrochloride], where the note is “library stock concentration: 6.2 mM”, the “scaled lipid accumulation score” value is 0.686. For the compound `CN1CCC(=C2c3ccccc3C=Cc3ccccc32)CC1`, the “scaled lipid accumulation score” value under setting [2] was 1.32 (active). Take `CN1CCC(=C2c3ccccc3C=Cc3ccccc32)CC1` [Cyproheptadine]: the “scaled lipid accumulation score” value (library stock concentration: 7 mM) is 0.351.

For the compound `CN1CCC(=C2c3ccccc3CCc3cccnc32)CC1` [Azatadine dimaleate], the “scaled lipid accumulation score” value by setting is: under setting [3], 0.004; under setting [2], 0.221. Take `Cl.C(=C(\CCN(C)C1)/C1)(/c2c(cccc2)C=C3)\c4c3cccc4` [Cyproheptadine hydrochloride]: the “scaled lipid accumulation score” value is 0.968 (active). With `C(=C(/CC1)\CCN1C)(/c2c3cccc2)\c4c(cccc4)C=C3.Cl` [Cyproheptadine hydrochloride], the “scaled lipid accumulation score” value under setting [2] was 0.933 (active). `CN1CCC(=C2c3ccccc3Sc3ccccc32)CC1` [Pimethixene maleate]: the “scaled lipid accumulation score” value is 0.65. Moreover, under setting [2], the “scaled lipid accumulation score” value is 0.656.

In the case of `CN1CCC(=C2c3ccccc3CCc3cccnc32)CC1`, the “scaled lipid accumulation score” value under setting [2] is 0.464.

On to `CN1CCC(=C2c3ccccc3C=Cc3ccccc32)CC1` [Cyproheptadine HCl], for which the “scaled lipid accumulation score” value by setting is: under setting [3], 0.629; under setting [2], 0.63. On to `C#C[C@]1(OC(C)=O)CC[C@H]2[C@@H]3CCC4=CC(=NO)CC[C@@H]4[C@H]3CC[C@@]21CC` (mixture of isomers) [Norgestimate], for which the “scaled lipid accumulation score” value (library stock concentration: 5.4 mM) is no more than 0. With `CC1COCCN1c1cc(C2(S(C)(=O)=O)CC2)nc(-c2cccc3[nH]ccc23)n1` (centres undefined), the “scaled lipid accumulation score” value is no more than 0 under setting [3] and no more than -0.001 under setting [2].

Regarding `CCCCC(F)(F)[C@@]1(O)CC[C@H]2[C@@H](CC(=O)[C@@H]2CCCCCCC(=O)O)O1` [Lubiprostone], the “scaled lipid accumulation score” value was no more than 0 under setting [3] and no more than 0 under setting [2].

In the case of `CCCCC/C=C\C/C=C\CCCCCCCC(=O)OCC(O)CO` (centres undefined) [1-Linoleoyl Glycerol], the “scaled lipid accumulation score” value under setting [1] was no more than 0.

In the case of `C=C1C[C@H](O)[C@H](C/C=C\CCCC(=O)O)[C@H]1/C=C/[C@@H](O)CCCCC` [11-deoxy-11-methylene Prostaglandin D2], under setting [1], the “scaled lipid accumulation score” value was no more than 0. For `CCC(C)C(COC(Cc1ccccc1)C(=O)NC(CCS(C)(=O)=O)C(=O)OC(C)C)NCC(N)CS` (centres undefined), the “scaled lipid accumulation score” value (library stock concentration: 7.9 mM) is 0.195. As for `CC(C)(C)CC(C)(C)c1cc(Cc2cc(C(C)(C)CC(C)(C)C)cc(-n3nc4ccccc4n3)c2O)c(O)c(-n2nc3ccccc3n2)c1`, under setting [2], the “scaled lipid accumulation score” value was no more than 0. As to `CCCCC[C@@H](O)[C@H]1C(=O)O[C@H](C)[C@@H](O)/C=C/C=C/C=C/C=C/C=C(\C)[C@@H](O)C[C@H](O)C[C@H](O)C[C@H](O)C[C@H](O)C[C@H](O)C[C@@H]1O` [Filipin], where the note is “library stock concentration: 3.1 mM”, the “scaled lipid accumulation score” value is 0.029. Consider `CCCCC[C@@H](O)[C@H]1C(=O)O[C@H](C)[C@@H](O)/C=C/C=C/C=C/C=C/C=C(\C)[C@@H](O)C[C@H](O)C[C@H](O)C[C@H](O)C[C@H](O)C[C@H](O)C[C@@H]1O` [Filipin III], for which the “scaled lipid accumulation score” value under setting [1] is 0.021. Same read-out and setting: the figure for `COc1ccc2c(c1)c(CC(=O)SC[C@H](NC(C)=O)C(=O)OCCCCO[N+](=O)[O-])c(C)n2C(=O)c1ccc(Cl)cc1` [NO-Indomethacin] is no more than 0. For `C[C@@H]1C[C@H]2[C@@H]3CCC4=CC(=O)C=C[C@]4(C)[C@@]3(Cl)[C@@H](O)C[C@]2(C)[C@@]1(OC(=O)c1ccco1)C(=O)CCl` [Mometasone furoate], the “scaled lipid accumulation score” value was 0.136. Further, the “scaled lipid accumulation score” value under setting [3] is 0.086. The “scaled lipid accumulation score” value under setting [2] was 0.519. Regarding `COc1cc(Nc2c(C#N)cnc3cc(OCCCN4CCN(C)CC4)c(OC)cc23)c(Cl)cc1Cl` [Bosutinib], the “scaled lipid accumulation score” value runs as follows: under setting [4], no more than -0.016; under setting [5], no more than -0.016; under setting [6], no more than -0.016; under setting [2], no more than -0.016.

Turning to `CCN1CCC(n2cc(CNc3cc(Cl)c4ncc(C#N)c(Nc5ccc(F)c(Cl)c5)c4c3)nn2)CC1` [listing 1 of 2 here], under setting [2], the “scaled lipid accumulation score” value is 1.15 (active). On to `COc1cc(Nc2c(C#N)cnc3cc(OCCCN4CCN(C)CC4)c(OC)cc23)c(Cl)cc1Cl` [Bosutinib (SKI-606) (10 mM)], for which, under setting [2], the “scaled lipid accumulation score” value was 0.388. For the compound `COc1cc(Nc2c(C#N)cnc3cc(OCCCN4CCN(C)CC4)c(OC)cc23)c(Cl)cc1Cl` [Bosutinib (SKI-606) (2 mM)], the “scaled lipid accumulation score” value under setting [6] was 0.096. As to `COc1cc(Nc2c(C#N)cnc3cc(OCCCN4CCN(C)CC4)c(OC)cc23)c(Cl)cc1Cl` [Bosutinib (SKI-606) (0.4 mM)], under setting [5], the “scaled lipid accumulation score” value is no more than -0.005. In the case of `CCN1CCC(n2cc(CNc3cc(Cl)c4ncc(C#N)c(Nc5ccc(F)c(Cl)c5)c4c3)nn2)CC1` [listing 2 of 2 here], the “scaled lipid accumulation score” value by setting is: under setting [4], no more than -0.009; under setting [5], no more than -0.009; under setting [6], no more than -0.009. Consider `COc1cc(Nc2c(C#N)cnc3cc(OCCCN4CCN(C)CC4)c(OC)cc23)c(Cl)cc1Cl` [Bosutinib (SKI-606)], for which the “scaled lipid accumulation score” value by setting is: under setting [3], 0.374; under setting [2], 0.395. On to `CC(C)c1ccccc1S(=O)(=O)c1cc(N)c2ncccc2c1[N+](=O)[O-]`, for which the “scaled lipid accumulation score” value under setting [2] is 0.26. Take `O=C(O)COc1ccc(C(=O)c2cccs2)c(Cl)c1Cl` [Tienilic Acid]: the “scaled lipid accumulation score” value under setting [1] is no more than 0. With `CC(C(=O)O)c1ccc(C(=O)c2cccs2)cc1` (centres undefined) [Suprofen], the “scaled lipid accumulation score” value is no more than 0. Also, under setting [3], the “scaled lipid accumulation score” value is no more than 0. Further, the “scaled lipid accumulation score” value (library stock concentration: 7.7 mM) is no more than 0. The “scaled lipid accumulation score” value under setting [2] was 0.024 and ≤ 0. Turning to `CC(C)c1ccc(C(=O)c2cccs2)c(SCCCCCCCCN(C)C)n1.O=C(O)C(=O)O`, under setting [2], the “scaled lipid accumulation score” value is 1.24 (active). On to `CC12CCC(CC1=O)C2(C)C` (centres undefined) [Camphor (1r)], for which, for the setting “library stock concentration: 13.1 mM”, the “scaled lipid accumulation score” value is no more than -0.001. Regarding `CO[C@H]1O[C@@H]2O[C@@]3(C)CC[C@H]4[C@H](C)CC[C@@H]([C@H]1C)[C@@]24OO3`, the “scaled lipid accumulation score” value under setting [2] was no more than 0. With `CO[C@H]1O[C@@H]2O[C@@]3(C)CC[C@H]4[C@H](C)CC[C@@H]([C@H]1C)[C@@]24OO3` [Artemether], the “scaled lipid accumulation score” value reads like this: under setting [3], no more than 0; under setting [2], ≤ 0 and 0.024. As for `CN1CC[C@@H](c2c(O)cc(O)c3c(=O)cc(-c4ccccc4Cl)oc23)[C@@H]1CO`, the “scaled lipid accumulation score” value was no more than -0.009 under setting [3] and 0.465 under setting [2]. Regarding `CN1CCN(S(=O)(=O)c2ccc(-c3cnc(N)c(C(=O)Nc4cccnc4)n3)cc2)CC1` [listing 1 of 2 here], the “scaled lipid accumulation score” value under setting [3] was 0.821.

With `CS(=O)(=O)c1ccc(-c2cnc(N)c(C(=O)Nc3ccccc3)n2)cc1` [listing 1 of 2 here], the “scaled lipid accumulation score” value runs as follows: under setting [4], 0.017; under setting [5], no more than 0; under setting [6], no more than 0; under setting [3], 0.225; under setting [2], 0.489. For `CS(=O)(=O)c1ccc(C(=O)Nc2ccc(Cl)c(-c3ccccn3)c2)c(Cl)c1` [Vismodegib (GDC-0449)], the “scaled lipid accumulation score” value is, setting by setting: under setting [3], 0.002; under setting [2], no more than 0.

For the compound `CS(=O)(=O)c1ccc(-c2cnc(N)c(C(=O)Nc3ccccc3)n2)cc1` [listing 2 of 2 here], under setting [2], the “scaled lipid accumulation score” value is 0.907 (active). For the compound `CN(C)c1nc(N)c(C(=O)Nc2cccnc2)nc1Cl` [ACDPP hydrochloride], under setting [2], the “scaled lipid accumulation score” value is no more than -0.001. The same measure, in the same setting: the figure for `CN1CCN(S(=O)(=O)c2ccc(-c3cnc(N)c(C(=O)Nc4cccnc4)n3)cc2)CC1` [listing 2 of 2 here] is 1.02 (active). Take `Cl.O=C([O-])c1ccc(-c2c3nc(c(-c4ccc(C(=O)O)cc4)c4nc(c(-c5ccc(C(=O)O)cc5)c5ccc([nH]5)c(-c5ccc(C(=O)[O-])cc5)c5ccc2[n-]5)C=C4)C=C3)cc1.[Mn+3]` [MnTBAP chloride]: the “scaled lipid accumulation score” value (library stock concentration: 5.7 mM) was no more than -0.012. Take `Cc1cn([C@H]2O[C@@H](CO)[C@H](O)[C@H]2F)c(=O)[nH]c1=O` [Clevudine]: the “scaled lipid accumulation score” value under setting [3] is no more than 0 and the “scaled lipid accumulation score” value under setting [2] is no more than 0. On to `O=C(CCC/C=C\C[C@H]1C(=O)C[C@@H](O)C1/C=C/[C@@H](O)CCc1ccccc1)NC(CO)CO` (some centres undefined) [17-phenyl trinor Prostaglandin E2 serinol amide], for which the “scaled lipid accumulation score” value under setting [1] is no more than 0. `NC(=O)N[C@@H](CCC(=O)O)C(=O)O`: the “scaled lipid accumulation score” value under setting [2] was no more than 0. With `O=C(Oc1cc(S(=O)(=O)c2ccccc2)ccc1[N+](=O)[O-])c1ccc(Cl)cc1`, the “scaled lipid accumulation score” value under setting [3] was no more than -0.009 and the “scaled lipid accumulation score” value under setting [2] is no more than 0. On to `S=C(NCc1ccc2c(c1)OCO2)N1CCN(c2ncnc3c2oc2ccccc23)CC1`, for which the “scaled lipid accumulation score” value under setting [4] is 0.069, the “scaled lipid accumulation score” value under setting [5] was no more than -0.009, the “scaled lipid accumulation score” value under setting [6] was 0.025 and the “scaled lipid accumulation score” value under setting [2] was 0.035.

Take `S=C(NCc1ccc2c(c1)OCO2)N1CCN(c2ncnc3c2oc2ccccc23)CC1` [Amuvatinib  (MP-470) (0.4 mM)]: the “scaled lipid accumulation score” value under setting [5] is 0.042. Consider `S=C(NCc1ccc2c(c1)OCO2)N1CCN(c2ncnc3c2oc2ccccc23)CC1` [Amuvatinib (MP-470)], for which the “scaled lipid accumulation score” value runs as follows: under setting [3], 0.006; under setting [2], no more than 0. As for `S=C(NCc1ccc2c(c1)OCO2)N1CCN(c2ncnc3c2oc2ccccc23)CC1` [Amuvatinib  (MP-470) (2 mM)], the “scaled lipid accumulation score” value under setting [6] was 0.074. Take `S=C(NCc1ccc2c(c1)OCO2)N1CCN(c2ncnc3c2oc2ccccc23)CC1` [Amuvatinib  (MP-470) (10 mM)]: under setting [2], the “scaled lipid accumulation score” value was 0.068.
